Our source for the inhibition values is ChEMBL document CHEMBL3433997, “St. Jude Leishmania screening dataset” (2016).

Type in all cases: functional
Experiment [1] deals with Solute carrier family 2, facilitated glucose transporter member 1 (Homo sapiens) (UniProt P11166). In words: ST_JUDE_LEISH: Cytotoxicity at 2uM final concentration against transgenic Leishmania Mexicana promastigotes LmGLUT1 that are glucose transport deficient and complemented with the human glucose transporter GLUT1. Activity is measured by DNA content using SYBR green in vitro.

Experiment [2] deals with Hexose transporter 1 (Plasmodium falciparum) (UniProt O97467). In words: ST_JUDE_LEISH: Cytotoxicity at 2uM final concentration against transgenic Leishmania Mexicana promastigotes LmPfHT that are glucose transport deficient and complemented with the Plasmodium falciparum hexose transporter. Activity is measured by DNA content using SYBR green in vitro.
For experiment [3], the target named is Glucose transporter (Leishmania mexicana) (UniProt O61059). In words: ST_JUDE_LEISH: Cytotoxicity at 2uM final concentration against transgenic Leishmania Mexicana promastigotes LmGT2 that are glucose transport deficient and complemented with the L. Mexicana glucose transporter 2. Activity is measured by DNA content using SYBR green in vitro.

Sequence of Solute carrier family 2, facilitated glucose transporter member 1 (Homo sapiens) (P11166 whole entry): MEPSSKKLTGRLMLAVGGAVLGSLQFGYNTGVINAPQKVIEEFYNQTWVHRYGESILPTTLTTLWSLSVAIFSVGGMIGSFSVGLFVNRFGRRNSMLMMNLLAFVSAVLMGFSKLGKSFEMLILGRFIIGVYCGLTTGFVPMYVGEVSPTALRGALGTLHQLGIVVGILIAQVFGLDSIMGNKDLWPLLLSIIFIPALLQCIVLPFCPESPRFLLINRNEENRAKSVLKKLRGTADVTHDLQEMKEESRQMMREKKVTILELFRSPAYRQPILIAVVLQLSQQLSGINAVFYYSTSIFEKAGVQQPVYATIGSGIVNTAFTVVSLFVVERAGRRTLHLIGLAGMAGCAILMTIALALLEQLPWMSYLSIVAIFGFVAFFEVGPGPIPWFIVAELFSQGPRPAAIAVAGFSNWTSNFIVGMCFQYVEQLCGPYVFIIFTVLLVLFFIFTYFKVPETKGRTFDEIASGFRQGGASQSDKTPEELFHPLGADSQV

In the case of `CCCCN(Cc1cccc(C(F)(F)F)c1Cl)c1ccc(C(O)(C(F)(F)F)C(F)(F)F)cc1`, the inhibition came to 7.39% in experiment [1], 6.7% in experiment [2] and 6.39% in experiment [3].
The corresponding values for `CN1CCN(c2ccnc3ccc(NC(=O)Nc4ccc5ccccc5c4)cc23)CC1` are 2.79%, 1.63% and 2.8%.
In the case of `CN(Cc1cc(C(F)(F)F)cc(C(F)(F)F)c1)C(=O)C1CNCC1c1ccc(F)cc1` (stereo unspecified), the figures for the inhibition in experiment [1], in experiment [2] and in experiment [3] were 6.61%, 5.75% and 3.05%, respectively.
Turning to `Cn1c(=N)n(CC(=O)N2CCc3ccc(Cl)cc3C2Cc2ccc(Cl)c(Cl)c2)c2ccccc21` (stereo unspecified), the inhibition in experiment [1] was found to be 0.36%; in experiment [2], 1.29%; in experiment [3], 5.67%.
The corresponding values for `CC1C(c2cccc(Cl)c2)OCC(C)(C)N1C(=O)CCN1CCCCC1` (stereo unspecified) are -1.47%, -0.69% and -1.56%.
As to `COc1cc2nc(NCCn3ccnc3C)nc(NCCc3ccccc3)c2cc1OC`, the figures for the inhibition in experiment [1], in experiment [2] and in experiment [3] were 1.91%, 1.02% and 2.18%, respectively.
In the case of `COc1ccc(CC(C)CON2C(N)=NC(N)=NC2(C)C)cc1` (stereo unspecified), the inhibition in experiment [1] amounted to 4.07%; in experiment [2], 4.35%; in experiment [3], 4.04%.
On to `COc1ccc(Cn2c(Nc3cccc(C(F)(F)F)c3)nc3cc(C(=O)NC4CC4)cnc32)cc1Cl`, for which the inhibition in experiment [1] was -1.9%; in experiment [2], -0.56%; in experiment [3], -3.22%.
In the same order, the values of `Oc1ccc(CN2CCC(NCc3cccc4ccccc34)CC2)cc1` are 12.4%, 11.6% and 9.93%.
The corresponding values for `Clc1ccc2c(Cl)c(CNCCCNc3nc4ccccc4[nH]3)[nH]c2c1` are 0.17%, 0.94% and 1.14%.
The corresponding values for `CCCCCCn1c(Sc2ccc(C#N)c([N+](=O)[O-])c2)nnc1-c1ccc(OC)cc1` are 5.67%, 5.13% and -3.74%.
On to `COc1ccc(C(=O)CCC(=O)N(Cc2ccc(-c3ccc(CNCc4cccnc4)cn3)cc2)C2CCN(Cc3ccccc3)CC2)cc1F`, for which the inhibition in experiment [1] is 3.47%; in experiment [2], 1.26%; in experiment [3], 3.53%.

As usually defined, the inhibition is the change of the read-out against control, counted positive when it falls.
